± gives the uncertainty stated by the source. Over roughly 9,900 compounds, “viability index relative to DMSO control” has its median near 1; the lowest 2% begin near 0.85. The list comes from a sample in which the lowest values are over-represented; it also holds similar structures and randomly drawn compounds.
Tested on: Plasmodium falciparum NF54 stage V gametocytes
Experiment: viability index relative to DMSO control (fraction); higher = less gametocyte killing
Details: 2.5 µM, incubation time: 72 h
Method in brief: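 P. falciparum NF54 stage V gametocytes (serum-free medium, 0.75% gametocytemia, 1.25% hematocrit) were exposed to compound at 2.5 µM for 72 hr at 37°C under low oxygen, then stained with MitoTracker Red CMXRos and saponin for one to two hours. Red particles of 20–70 µm2 in one field per well were counted, and the viability index is that count scaled to the plate mean of solvent-only wells.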

[1] = library set: Broad Institute DOS
[2] = library set: Broad Institute Blood Stage

| SMILES | viability index [1] | viability index [2] |
| --- | --- | --- |
| CNC[C@@H]1OCCCC[C@@H](C)Oc2ccc(NC(=O)Nc3ccc(OC)cc3)cc2C(=O)N([C@H](C)CO)C[C@H]1C | 1.05 ± 0.011 |  |
| COc1cccc(-c2cccc(-c3nc(C(=O)NCc4ccc(Oc5ccccc5)cc4)cc4c3[C@@H](CCO)N(S(=O)C(C)(C)C)C4)c2)c1 (some centres not stated) |  | 0.799 ± 0.032 |
| CC(C)C#Cc1ccc([C@@H]2[C@@H](CO)N(C(=O)c3cccc(F)c3)[C@H]2C#N)cc1 | 1.17 ± 0.073 |  |
| C[C@H]1CCCCO[C@H](CN(C)S(=O)(=O)c2ccc(F)cc2)[C@@H](C)CN([C@@H](C)CO)C(=O)c2cc(N(C)C)ccc2O1 | 1.09 ± 0.17 |  |
| C[C@H]1CN([C@@H](C)CO)C(=O)c2ccccc2-c2ccccc2CO[C@@H]1CN(C)C(=O)[C@@H]1CCCN1C | 0.946 ± 0.043 |  |
| CC(C)(C)[S@@](=O)N1Cc2cc(C(=O)NCc3ccccc3F)nc(-c3cccc(-c4cncnc4)c3)c2[C@H]1CCO | 0.801 ± 0.1 |  |
| Cc1noc(C)c1S(=O)(=O)N(C)C[C@H]1OCCCC[C@H](C)Oc2ccc(NS(=O)(=O)c3cn(C)cn3)cc2C(=O)N([C@H](C)CO)C[C@@H]1C | 1.08 ± 0.019 |  |
| COc1ccccc1CN1C[C@@H](C)[C@H](OC)CN(C)C(=O)c2ccc(NC(=O)Nc3ccccc3OC)cc2OC[C@H]1C |  | 0.855 ± 0.025 |
| CC(C)(C)[S@@](=O)N1Cc2cc(C(=O)NCCc3ccncc3)nc(-c3cccc(-c4cccc(C#N)c4)c3)c2[C@H]1CCO | 1.06 ± 0.084 |  |
| CC(=O)NC[C@H]1[C@@H](c2ccc(C#Cc3ccccc3F)cc2)[C@@H](CO)N1C(C)=O | 1.05 ± 0.002 |  |
| CC(C)NC(=O)N1Cc2cc(C(=O)NC3Cc4ccccc4C3)nc(-c3cccc(-c4cccnc4)c3)c2[C@H]1CCO | 0.764 ± 0.091 |  |
| C[C@H](CO)N1C[C@H](C)[C@@H](CN(C)C)OCc2ccccc2-c2c(n(C)c3ccccc23)C1=O | 1.04 ± 0.08 |  |
| COc1ccccc1CN1C[C@@H](C)[C@H](OC)CN(C)C(=O)c2cc(NC(=O)Nc3ccccc3OC)ccc2OC[C@H]1C | 1.02 ± 0.091 |  |
| CC(C)(C)S(=O)N1Cc2cc(C(=O)NCc3ccc(Oc4ccccc4)cc3)nc(-c3cccc(-c4cccc(F)c4)c3)c2[C@@H]1CCO (some centres not stated) | 1.02 ± 0.034 |  |
| C[C@@H]1CCCCO[C@@H](CN(C)S(=O)(=O)c2ccc(F)cc2)[C@@H](C)CN([C@@H](C)CO)C(=O)c2cc(N(C)C)ccc2O1 | 0 |  |
| C/C=C/c1ccc([C@H]2[C@@H](CO)N(C(=O)NC3CCCCC3)[C@H]2C#N)cc1 | 1.11 ± 0.16 |  |
| CC(C)NC(=O)N1Cc2cc(C(=O)NC3CCC3)nc(-c3cccc(-c4cncnc4)c3)c2[C@@H]1CCO | 1.01 ± 0.018 |  |
| CO[C@H]1CN(C)C(=O)c2cc(NC(=O)Nc3cccc(Cl)c3)ccc2OC[C@H](C)N(C(=O)Nc2c(C)noc2C)C[C@H]1C | 0.7814 ± 0.0047 |  |
| CCC(=O)Nc1ccc2c(c1)C(=O)N(C)C[C@@H](OC)[C@H](C)CN(C(=O)Cc1cccnc1)[C@@H](C)CO2 | 1.13 ± 0.043 |  |
| Cc1noc(C)c1S(=O)(=O)N(C)C[C@@H]1OCCCC[C@@H](C)Oc2ccc(N(C)C)cc2C(=O)N([C@@H](C)CO)C[C@H]1C | 0.635 ± 0.13 |  |
| CC(C)(C)[S@](=O)N1Cc2cc(C(=O)NCc3ccccc3F)nc(-c3cccc(-c4cncnc4)c3)c2[C@@H]1CCO | 0.89 ± 0.056 |  |

| SMILES | viability index [1] | viability index [2] |
| --- | --- | --- |
| CC(C)NC(=O)N1Cc2cc(C(=O)NC3Cc4ccccc4C3)nc(-c3cccc(-c4cccnc4)c3)c2[C@@H]1CCO | 0.97 ± 0.052 |  |
| CO[C@@H]1CC[C@H]2CCN(C)C(=O)[C@H](C)CN(C)C(=O)c3cc(C#N)ccc3OC[C@@H]1O2 | 0.973 ± 0.056 |  |
| Cc1noc(C)c1S(=O)(=O)N(C)C[C@H]1OCc2cn(nn2)CCCC(=O)N([C@H](C)CO)C[C@@H]1C | 0.952 ± 0.014 |  |
| CCCC#Cc1cnc2c(c1)C(=O)N([C@H](C)CO)C[C@H](C)[C@H](CN(C)C(=O)Nc1cc(F)ccc1F)O2 | 1.02 ± 0.081 |  |
| COc1ccc(CNC(=O)c2cc3c(c(-c4cccc(-c5ccc(C#N)cc5)c4)n2)[C@H](CCO)N([S@@](=O)C(C)(C)C)C3)cc1 | 0.977 ± 0.085 |  |
| C[C@@H]1CN([C@H](C)CO)C(=O)Cc2cc(NC(=O)Nc3ccc(F)cc3)ccc2O[C@H]1CN(C)S(C)(=O)=O | 0.939 ± 0.16 |  |
| CO[C@@H]1CN(C)C(=O)c2cc(NC(=O)Nc3cccc(Cl)c3)ccc2OC[C@@H](C)N(C(=O)Nc2c(C)noc2C)C[C@H]1C | 1.052 ± 0.0092 |  |
| Fc1cccc(-c2ccc([C@H]3[C@H]4CNC[C@@H]3N4CC3CCOCC3)cc2)c1 | 1.02 ± 0.0019 |  |
| COc1ccccc1NC(=O)Nc1ccc2c(c1)OC[C@@H](C)N(Cc1ccccc1Cl)C[C@@H](C)[C@H](OC)CN(C)C2=O |  | 0.821 ± 0.053 |
| CCC(=O)N1[C@@H](CO)[C@@H]2c3ccccc3N(C(=O)Nc3ccc(Cl)cc3)C[C@@H]21 | 1.1 ± 0.044 |  |
| CC(C)(C)[S@](=O)N1Cc2cc(C(=O)NCc3ccccn3)nc(-c3cccc(-c4ccccc4F)c3)c2[C@@H]1CCO | 0.955 ± 0.08 |  |
| C/C=C/c1cccc(-c2nc(C(=O)Nc3nccs3)cc3c2[C@@H](CCO)N(C(=O)NC(C)C)C3)c1 | 0.867 ± 0.035 |  |
| CC(C)(C)[S@](=O)N1Cc2cc(C(=O)NCCc3ccncc3)nc(-c3cccc(-c4cccc(C#N)c4)c3)c2[C@@H]1CCO | 1.08 ± 0.081 |  |
| COc1cccc(-c2ccc([C@H]3[C@H]4CNC[C@@H]3N4CC3CCCCC3)cc2)c1 | 0.963 ± 0.029 |  |
| CO[C@@H]1CN(C)C(=O)c2cc(NC(=O)Nc3cccc(Cl)c3)ccc2OC[C@H](C)N(C(=O)Nc2c(C)noc2C)C[C@H]1C | 1.07 ± 0.019 |  |
| O=C(Cc1ccncc1)N1CC[C@@H]2[C@H](CO)Nc3ccc(Br)cc3[C@@H]21 | 1.077 ± 0.0015 |  |
| Cc1noc(C)c1S(=O)(=O)N(C)C[C@@H]1OCCCC[C@@H](C)Oc2ccc(N(C)C)cc2C(=O)N([C@@H](C)CO)C[C@@H]1C | 1.08 ± 0.068 |  |
| C[C@@H]1CN([C@@H](C)CO)C(=O)Cc2cc(NC(=O)CCC(F)(F)F)ccc2O[C@@H]1CN(C)CC1CC1 | 1.04 ± 0.075 |  |
| Cc1noc(C)c1S(=O)(=O)N(C)C[C@H]1OCCCC[C@@H](C)Oc2ccc(N(C)C)cc2C(=O)N([C@H](C)CO)C[C@@H]1C | 1.02 ± 0.029 |  |
| C[C@@H]1CCCCO[C@@H](CN(C)S(=O)(=O)c2ccc(F)cc2)[C@H](C)CN([C@@H](C)CO)C(=O)c2cc(N(C)C)ccc2O1 | 1.05 ± 0.092 |  |
| CC(C)(C)[S@@](=O)N1Cc2cc(C(=O)NCCc3ccncc3)nc(-c3cccc(-c4ccccc4)c3)c2[C@H]1CCO |  | 0.763 ± 0.047 |
